# Several values for one entry are separate records, joined by “and”; a condition that tells them apart may be missing. Identical values can stand only once. Activity calls are given as the source filed them. The calls were made as follows: active = hit-call score of the fitted dose curve at least 0.9, where 1 is the maximum; inactive = score below 0.9.
# Experiment: CCTE_Simmons_MITO_max_resp_rate: CCTE's HepG2 Seahorse XF Respirometric Screening Assay at Maximal Respiratory State [uncoupled], Simmons Lab (AID 2284002)
# Settings: actives raise or lower the signal
# Method: CCTE_Simmons_MITO is cell-based, respirometric assay using HepG2 cells and a Seahorse XF Analyzer to measure oxygen consumption rates over four temporal phases spanning a total of 72 minutes: pre-injection (pre-treatment), basal (following test compound injection), maximal (following FCCP uncoupler injection), and inhibited (following rotenone/antimycin A injection)CCTE_Simmons_MITO_max_resp_rate is one of 4 assay components calculated from the CCTE_Simmons_MITO assay. It is designed to make measurements of maximal respiration using a form of respirometric reporter, as detected with […] signals by Seahorse XF96 technology. Data from the assay component CCTE_Simmons_MITO_max_resp_rate was analyzed at the endpoint, CCTE_Simmons_MITO_max_resp_rate_OCR, with bidirectional fitting relative to DMSO as the negative control and baseline of activity. Using a type of respirometric reporter, measures of maximal respiration for gain or loss-of-signal activity can be used to understand cellular oxygen consumption as it relates to cellular respiration. To generalize the intended target to other relatable targets, this assay endpoint is annotated to the mitochondria intended target family, where the subfamily is respiration.
# Test chemicals were administered as a titrated series of 7 concentrations from 125 nM up to 100 uM [final] prior to kinetic endpoint detection at 6 minute intervals [3 min mix followed by 3 minutes measure] for 72 minutes. Three biological replicates of technical singles were run for every chemical concentration tested. Dimethylsulfoxide [DMSO] was used as the vehicle control. The electron transport chain inhibitor fenpyroximate was used as the positive control for decreased basal respiration and was administered as a titrated series of 6 concentrations from 250 nM up to 2.75 uM [final] with technical triplicates for the top concentration only. The uncoupler 2,4-dintirophenol was used as the positive control for increased basal respiration and was administered as a titrated series of 6 concentrations from 938 nM up to 40 uM [final] with technical triplicates for the top concentration only. A Seahorse XF Analzyer is required to measure the response.
SMILES,AC50,outcome
CC1(c2ccc(Oc3ccccc3)cc2)OC(=O)N(Nc2ccccc2)C1=O (stereo not given),3.04 µM (active),–
CC(C)(C)C(O)/C(=C\c1ccc(Cl)cc1Cl)n1cncn1 (stereo not given),21.1 µM (active),–
Oc1cc(Cl)ccc1Oc1ccc(Cl)cc1Cl,19.3 µM (active),–
COP(=S)(OC)Oc1ccc([N+](=O)[O-])cc1,–,inactive
O=C(O)CCCOc1ccc(Cl)cc1Cl,–,inactive
CCOCN(C(=O)CCl)c1c(C)cccc1CC,–,inactive
Oc1ccc(Cl)cc1Cc1ccccc1,32.8 µM (active) and 41.5 µM (active),–
CCC(C)(NC(=O)c1cc(Cl)c(C)c(Cl)c1)C(=O)CCl (stereo not given),–,inactive
C#CCN1C(=O)COc2cc(F)c(N3C(=O)C4=C(CCCC4)C3=O)cc21,53.1 µM (active),–
O=C(O)COc1ccc(Cl)cc1Cl,–,inactive
CC[C@H](C)[C@H]1O[C@]2(C=C[C@@H]1C)C[C@@H]1C[C@@H](C/C=C(\C)[C@@H](O[C@H]3C[C@H](OC)[C@@H](O[C@H]4C[C@H](OC)[C@@H](O)[C@H](C)O4)[C@H](C)O3)[C@@H](C)/C=C/C=C3\CO[C@@H]4[C@H](O)C(C)=C[C@@H](C(=O)O1)[C@]34O)O2 (tested in a mixture with another compound),18 µM (active),–
CCCN(CCOc1c(Cl)cc(Cl)cc1Cl)C(=O)n1ccnc1,18 µM (active),–
N#Cc1c(Cl)c(Cl)c(Cl)c(C#N)c1Cl,–,inactive
CCC(C)Nc1c([N+](=O)[O-])cc(C(C)(C)C)cc1[N+](=O)[O-] (stereo not given),–,inactive
CCOC1Oc2ccc(OS(C)(=O)=O)cc2C1(C)C (stereo not given),35.3 µM (active),–

# Reference: PubChem BioAssay (EPA / NIEHS)
